{"source": "PubChem BioAssay (NCI)", "note": "This is part of a sample that, as a whole, favours compounds with a hit. Of some 83,000 tested, about 20% had one in any assay.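 Values shown are percent growth following 48 h exposure of cells in 96-well plates to a single concentration of compound; below 10 was considered active.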 Calls of active or inactive are those of the source.", "data": [{"tested_on": "HCT-116 colon", "assay": "NCI-60 one-dose screen, 48 h (100 = growth as untreated, 0 = no growth, -100 = all killed)", "conditions": "10 µM", "values": [{"smiles": "CCOC(=O)c1[nH]c(C)c(C(=O)O)c1C", "growth": "116% (inactive)"}, {"smiles": "O=C(c1ccccc1)C1CCC1", "growth": "106% (inactive)"}, {"smiles": "CCOc1ccc(/C=N/N=C(N)N)cc1OCC", "growth": "95.8% (inactive)"}, {"smiles": "CCCC[P+](c1ccccc1)(c1ccccc1)c1ccccc1", "growth": "39.2% (inactive)"}, {"smiles": "O=C(O)[C@@H]1[C@H]2C[C@H]3c4[nH]c5ccccc5c4CCN3C[C@@H]2CC[C@@H]1O", "growth": "92.6% (inactive)"}, {"smiles": "COC(=O)c1ccc(NC(=O)CCl)cc1", "growth": "70% (inactive)"}, {"smiles": "NC(=S)CN1CCOCC1", "growth": "109% (inactive)"}, {"smiles": "COc1ccccc1NC(=O)c1cc2cc(Br)ccc2cc1O", "growth": "3.77% (active)"}, {"smiles": "CCCCN(CCCC)CCCO", "growth": "110% (inactive)"}, {"smiles": "CC1(c2ccccc2)NC(=O)NC1=O", "note": "(configuration not stated)", "growth": "111% (inactive)"}, {"smiles": "Cc1cc(C)c(N)c(S(=O)(=O)O)c1", "growth": "93.6% (inactive)"}, {"smiles": "CN(C)C(C)(C)CC(C)(C)C", "growth": "100% (inactive)"}, {"smiles": "Cc1c(C(=O)O)c(=O)n(-c2ccccc2)n1C", "growth": "113% (inactive)"}, {"smiles": "COc1cc2c3cc1Oc1c(OC)c(OC)cc4c1C(Cc1ccc(O)c(c1)Oc1ccc(cc1)CC3N(C)CC2)N(C)CC4", "note": "(configuration not stated)", "growth": "-94.7% (active)"}, {"smiles": "COc1ccccc1C1OC2=Nc3cc(C)c(C)cc3NC2C1=O", "note": "(configuration not stated)", "growth": "39.2% (inactive)"}, {"smiles": "COc1cc(C(N)=O)cc(OC)c1OC", "growth": "105% (inactive)"}, {"smiles": "COc1cc(C(=O)NC(=S)Nc2ccc3ccccc3c2)cc(OC)c1OC", "growth": "104% (inactive)"}, {"smiles": "O=C1C=CC(=O)N1c1ccc(I)cc1Cl", "growth": "96.9% (inactive)"}, {"smiles": "NC(C(=O)O)c1ccc([N+](=O)[O-])cc1", "note": "(configuration not stated)", "growth": "105% (inactive)"}, {"smiles": "CC1=CC(C)(C)NC(=S)N1c1ccc(S(=O)(=O)O)c2cccc(S(=O)(=O)O)c12", "growth": "107% (inactive)"}, {"smiles": "C=CCNC(=O)c1ccc(OC)cc1", "growth": "105% (inactive)"}, {"smiles": "O=C(/C=C/C(=O)c1ccccc1)c1ccccc1", "growth": "87.6% (inactive)"}, {"smiles": "CCC(O)CC(CC)CO", "note": "(configuration not stated)", "growth": "100% (inactive)"}, {"smiles": "CSc1[nH]c(=O)ncc1F", "growth": "98.3% (inactive)"}, {"smiles": "O=[N+]([O-])c1ccc(Cl)c(S(=O)(=O)O)c1", "growth": "104% (inactive)"}, {"smiles": "CCOC(=O)c1cc(/C=C/c2ccc(Cl)cc2Cl)on1", "growth": "-86.6% (active)"}, {"smiles": "O=C1C=CC2=C3c4cc(O)c(O)cc4CC3(O)COC2=C1O", "note": "(configuration not stated)", "growth": "99% (inactive)"}, {"smiles": "O=C(N/N=C\\c1cc(Br)cc(Br)c1O)N/N=C/c1cc(Br)cc(Br)c1O", "growth": "31.2% (inactive)"}, {"smiles": "O=S(=O)(O)C(Nc1ccccc1)c1ccccc1", "note": "(configuration not stated)", "growth": "103% (inactive)"}, {"smiles": "CCC(=O)Oc1ccc(OC)cc1", "growth": "107% (inactive)"}, {"smiles": "OCc1cccc2ccccc12", "growth": "103% (inactive)"}, {"smiles": "Cc1cc(N2CCC(N3CCCC3)CC2)nc(/N=C(\\N)Nc2ccc(Cl)c(Cl)c2)n1", "growth": "-93.3% (active)"}, {"smiles": "C=CC(=O)OCCCCCCCC", "growth": "100% (inactive)"}, {"smiles": "Cc1cc(=O)cc(C)n1-c1ccccc1", "growth": "98.4% (inactive)"}, {"smiles": "COc1ccccc1NC(=O)C1=C(C)NC(C)=C(C(=O)Nc2ccccc2OC)C1c1cccc([N+](=O)[O-])c1", "growth": "44.9% (inactive)"}, {"smiles": "Cc1nc2ccccc2c(C(=O)O)c1O", "growth": "88.3% (inactive)"}]}, {"tested_on": "HCC-2998 colon", "assay": "NCI-60 one-dose screen, 48 h (100 = growth as untreated, 0 = no growth, -100 = all killed)", "conditions": "10 µM", "values": [{"smiles": "CCOC(=O)c1[nH]c(C)c(C(=O)O)c1C", "growth": "107% (inactive)"}, {"smiles": "O=C(c1ccccc1)C1CCC1", "growth": "100% (inactive)"}, {"smiles": "CCOc1ccc(/C=N/N=C(N)N)cc1OCC", "growth": "101% (inactive)"}, {"smiles": "CCCC[P+](c1ccccc1)(c1ccccc1)c1ccccc1", "growth": "32.2% (inactive)"}, {"smiles": "NC(=S)CN1CCOCC1", "growth": "102% (inactive)"}, {"smiles": "COc1ccccc1NC(=O)c1cc2cc(Br)ccc2cc1O", "growth": "20.1% (inactive)"}, {"smiles": "CCCCN(CCCC)CCCO", "growth": "94.1% (inactive)"}, {"smiles": "CC1(c2ccccc2)NC(=O)NC1=O", "note": "(configuration not stated)", "growth": "102% (inactive)"}, {"smiles": "Cc1cc(C)c(N)c(S(=O)(=O)O)c1", "growth": "91.2% (inactive)"}, {"smiles": "CN(C)C(C)(C)CC(C)(C)C", "growth": "109% (inactive)"}, {"smiles": "Cc1c(C(=O)O)c(=O)n(-c2ccccc2)n1C", "growth": "106% (inactive)"}, {"smiles": "COc1cc2c3cc1Oc1c(OC)c(OC)cc4c1C(Cc1ccc(O)c(c1)Oc1ccc(cc1)CC3N(C)CC2)N(C)CC4", "note": "(configuration not stated)", "growth": "-72.7% (active)"}, {"smiles": "COc1ccccc1C1OC2=Nc3cc(C)c(C)cc3NC2C1=O", "note": "(configuration not stated)", "growth": "105% (inactive)"}, {"smiles": "COc1cc(C(N)=O)cc(OC)c1OC", "growth": "105% (inactive)"}, {"smiles": "COc1cc(C(=O)NC(=S)Nc2ccc3ccccc3c2)cc(OC)c1OC", "growth": "99.5% (inactive)"}, {"smiles": "O=C1C=CC(=O)N1c1ccc(I)cc1Cl", "growth": "95.7% (inactive)"}, {"smiles": "NC(C(=O)O)c1ccc([N+](=O)[O-])cc1", "note": "(configuration not stated)", "growth": "111% (inactive)"}, {"smiles": "CC1=CC(C)(C)NC(=S)N1c1ccc(S(=O)(=O)O)c2cccc(S(=O)(=O)O)c12", "growth": "108% (inactive)"}, {"smiles": "O=C(/C=C/C(=O)c1ccccc1)c1ccccc1", "growth": "107% (inactive)"}, {"smiles": "CCC(O)CC(CC)CO", "note": "(configuration not stated)", "growth": "109% (inactive)"}, {"smiles": "CSc1[nH]c(=O)ncc1F", "growth": "96.8% (inactive)"}, {"smiles": "CCOC(=O)c1cc(/C=C/c2ccc(Cl)cc2Cl)on1", "growth": "82% (inactive)"}, {"smiles": "O=C1C=CC2=C3c4cc(O)c(O)cc4CC3(O)COC2=C1O", "note": "(configuration not stated)", "growth": "-35.6% (active)"}, {"smiles": "O=S(=O)(O)C(Nc1ccccc1)c1ccccc1", "note": "(configuration not stated)", "growth": "-12.8% (active)"}, {"smiles": "CCC(=O)Oc1ccc(OC)cc1", "growth": "114% (inactive)"}, {"smiles": "Cc1cc(N2CCC(N3CCCC3)CC2)nc(/N=C(\\N)Nc2ccc(Cl)c(Cl)c2)n1", "growth": "-82.2% (active)"}, {"smiles": "O=c1[nH]nc(SC2CCCCC2)c(=O)[nH]1", "growth": "92% (inactive)"}, {"smiles": "C=CC(=O)OCCCCCCCC", "growth": "104% (inactive)"}, {"smiles": "Cc1cc(=O)cc(C)n1-c1ccccc1", "growth": "107% (inactive)"}, {"smiles": "COc1ccccc1NC(=O)C1=C(C)NC(C)=C(C(=O)Nc2ccccc2OC)C1c1cccc([N+](=O)[O-])c1", "growth": "76.9% (inactive)"}, {"smiles": "Cc1nc2ccccc2c(C(=O)O)c1O", "growth": "89% (inactive)"}]}]}
